This is an account of results in PubChem BioAssay (NCI).

This is part of a sample that, as a whole, favours compounds with a hit. Of some 79,000 tested, about 15% had one in any assay. Values without a mark were called inactive. Calls of active or inactive are those of the source. Cut-off read from the data, not from the text of the source: active = growth inhibition above about 70%; inactive = the rest.

Test [1] is described as follows: NCI Yeast Anticancer Drug Screen. Data for the rad50 strain (AID 155).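 Note: 0% = growth of vehicle-only cultures of the same strain.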 Particulars: S. cerevisiae rad50 strain growth inhibition, stronger effect = higher value. Summed up:
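Relative growth inhibition (compound vs vehicle) was measured in yeast with a defined repair-gene alteration.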

The nature of test [2]: NCI Yeast Anticancer Drug Screen. Data for the mec2-1 strain (AID 157). Particulars: S. cerevisiae mec2-1 strain, stronger effect = higher value. Summed up:
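mec2-1 yeast strain, carrying an alteration in DNA damage repair or cell cycle control, was exposed to compounds; growth inhibition was measured relative to vehicle-treated controls.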

The nature of test [3]: NCI Yeast Anticancer Drug Screen. Data for the sgs1 mgt1 strain (AID 161).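 Note: 0% = growth of cultures given vehicle only.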 Particulars: S. cerevisiae sgs1 mgt1 strain, stronger effect = higher value. In a few lines: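 This yeast growth screen uses a strain with defined DNA-repair lesions; compound-treated growth is compared with vehicle-treated growth.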
Test [4] can be described thus: NCI Yeast Anticancer Drug Screen. Data for the cln2 rad14 strain (AID 165).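 Note: 0% = growth equal to vehicle treated cultures.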 Particulars: S. cerevisiae cln2 rad14 strain, stronger effect = higher value. In a few lines: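 Yeast carrying cln2 and rad14 alterations (cell cycle control and DNA damage repair) were exposed to compounds. Growth inhibition was measured against vehicle-treated controls.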
A short description of test [5]: NCI Yeast Anticancer Drug Screen. Data for the bub3 strain (AID 167). Particulars: S. cerevisiae bub3 mutant strain, stronger effect = higher value. Summed up: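 Screening used yeast with an engineered genetic alteration affecting cell cycle control. Compound-exposed cultures were compared with vehicle cultures, and reduced growth was taken as inhibition.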
The nature of test [6]: NCI Yeast Anticancer Drug Screen. Data for the mlh1 rad18 strain (AID 175). Particulars: S. cerevisiae mlh1 rad18 strain growth inhibition, stronger effect = higher value. In a few lines:
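Growth inhibition of the yeast strain was measured after compound exposure and expressed relative to vehicle-treated controls. The strain carries defined defects in DNA damage repair.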

Where [7] appears, read: at 5.0 µM (retest, dose inferred, filed as 0.5).
Setting [8] is: at 50.0 µM (retest, dose inferred, filed as 5.0).

With `CC(C)C(=O)OCC(C)(C)C1OCC(C)(C)C(C(C)C)O1` (stereo not given), the growth inhibition in test [1] (setting [7]) was 11%; in test [1] (setting [8]) it was -9%; in test [1] (at 50.0 µM) it was -5.55%; in test [2] (setting [7]), 97% (active); in test [2] (setting [8]), 5%; in test [2] (at 50.0 µM), -3.85%. For the same compound, the growth inhibition in test [3] (setting [7]) was 12%; in test [3] (setting [8]), 3%; in test [3] (at 50.0 µM), -1.55%; in test [4] (setting [7]), -19%; in test [4] (setting [8]), -6%; in test [4] (at 50.0 µM) it was 9%. In addition, the growth inhibition is 98% (active) in test [5] (setting [7]); 0% in test [5] (setting [8]); 1.15% in test [5] (at 50.0 µM); 88% (active) in test [6] (setting [7]); -13% in test [6] (setting [8]); 4.85% in test [6] (at 50.0 µM).
Take `C=C(c1ccccc1)[N+](=O)[O-]`: the growth inhibition in test [1] (setting [7]) is 94% (active); in test [1] (setting [8]) it was 99% (active); in test [1] (at 50.0 µM), 99.2% (active); in test [2] (setting [7]), 63%; in test [2] (setting [8]), 99% (active); in test [2] (at 50.0 µM), 99.4% (active). Further, the growth inhibition is 59% in test [3] (setting [7]); 99% (active) in test [3] (setting [8]); 99.6% (active) in test [3] (at 50.0 µM); 37% in test [4] (setting [7]); 99% (active) in test [4] (setting [8]); 99.1% (active) in test [4] (at 50.0 µM). Further, the growth inhibition in test [5] (setting [7]) was 67%; in test [5] (setting [8]), 99% (active); in test [5] (at 50.0 µM), 99.3% (active); in test [6] (setting [7]) it was 67%; in test [6] (setting [8]), 100% (active); in test [6] (at 50.0 µM) it was 99.2% (active).
For the compound `CNC(=O)N1N[C@H](c2ccccc2)[C@@H]1c1ccccc1`, the growth inhibition in test [1] (setting [7]) was 25%; in test [1] (setting [8]), 69%; in test [1] (at 50.0 µM), 30.6%; in test [2] (setting [7]), 15%; in test [2] (setting [8]), 50%; in test [2] (at 50.0 µM), 35%. Moreover, the growth inhibition was 21% in test [3] (setting [7]); 63% in test [3] (setting [8]); 47.4% in test [3] (at 50.0 µM); 20% in test [4] (setting [7]); 32% in test [4] (setting [8]); 36.9% in test [4] (at 50.0 µM). Also, the growth inhibition in test [5] (setting [7]) is 29%; in test [5] (setting [8]), 72% (active); in test [5] (at 50.0 µM) it was 46.9%; in test [6] (setting [7]) it was 23%; in test [6] (setting [8]), 60%; in test [6] (at 50.0 µM), -14.1%.
`Cn1cc(C2=CC(=O)C=CC2=O)c2ccccc21`: the growth inhibition was 0% in test [1] (setting [7]); 97% (active) in test [1] (setting [8]); 98.1% (active) in test [1] (at 50.0 µM); 8% in test [2] (setting [7]); 99% (active) in test [2] (setting [8]); 98.6% (active) in test [2] (at 50.0 µM). The growth inhibition in test [3] (setting [7]) is 4%; in test [3] (setting [8]), 98% (active); in test [3] (at 50.0 µM), 98.8% (active); in test [4] (setting [7]) it was -2%; in test [4] (setting [8]) it was 98% (active); in test [4] (at 50.0 µM) it was 98.2% (active). Further, the growth inhibition is -4% in test [5] (setting [7]); 97% (active) in test [5] (setting [8]); 98.2% (active) in test [5] (at 50.0 µM); 2% in test [6] (setting [7]); 98% (active) in test [6] (setting [8]); 98.5% (active) in test [6] (at 50.0 µM).
On to `CC(C)N(C(=O)c1ccc(Cl)c(Cl)c1)C(C)C`, for which the growth inhibition in test [1] (setting [7]) was -15%; in test [1] (setting [8]), -14%; in test [1] (at 50.0 µM), -0.55%; in test [2] (setting [7]), -14%; in test [2] (setting [8]), 4%; in test [2] (at 50.0 µM), 10.8%. The growth inhibition in test [3] (setting [7]) is -1%; in test [3] (setting [8]), 0%; in test [3] (at 50.0 µM), 15.1%; in test [4] (setting [7]) it was 29%; in test [4] (setting [8]), -26%; in test [4] (at 50.0 µM) it was 13.4%. Moreover, the growth inhibition in test [5] (setting [7]) was 6%; in test [5] (setting [8]), -25%; in test [5] (at 50.0 µM), 9.2%; in test [6] (setting [7]), -12%; in test [6] (setting [8]), 0%; in test [6] (at 50.0 µM) it was -5.65%.
For the compound `O=c1[nH]c(=S)[nH]c(-c2ccccc2)c1Cc1c(O)ccc2ccccc12`, the growth inhibition in test [1] (setting [7]) was -15%; in test [1] (setting [8]) it was 74% (active); in test [1] (at 50.0 µM), 88.7% (active); in test [2] (setting [7]), 32%; in test [2] (setting [8]), 40%; in test [2] (at 50.0 µM), 89.6% (active). Moreover, the growth inhibition in test [3] (setting [7]) was -10%; in test [3] (setting [8]) it was 65%; in test [3] (at 50.0 µM), 84.3% (active); in test [4] (setting [7]) it was -17%; in test [4] (setting [8]), 41%; in test [4] (at 50.0 µM), 75.2% (active). In addition, the growth inhibition in test [5] (setting [7]) is -15%; in test [5] (setting [8]) it was 57%; in test [5] (at 50.0 µM) it was 80.8% (active); in test [6] (setting [7]) it was -4%; in test [6] (setting [8]), 60%; in test [6] (at 50.0 µM) it was 79.7% (active).
Regarding `CC(C)C(=O)NNc1ccccc1`, the growth inhibition in test [1] (setting [7]) is 28%; in test [1] (setting [8]), 77% (active); in test [1] (at 50.0 µM), 93.1% (active); in test [2] (setting [7]), 1%; in test [2] (setting [8]), 57%; in test [2] (at 50.0 µM), 34.2%. Besides, the growth inhibition is 18% in test [3] (setting [7]); 70% (active) in test [3] (setting [8]); 87.2% (active) in test [3] (at 50.0 µM); 15% in test [4] (setting [7]); 67% in test [4] (setting [8]); 93.2% (active) in test [4] (at 50.0 µM). The growth inhibition was 21% in test [5] (setting [7]); 95% (active) in test [5] (setting [8]); 70.4% (active) in test [5] (at 50.0 µM); 39% in test [6] (setting [7]); 92% (active) in test [6] (setting [8]); 83.2% (active) in test [6] (at 50.0 µM).
In the case of `COC(=O)c1ccccc1N=NN(C)CC1OC2OC(C)(C)OC2C1OC` (stereo not given), the growth inhibition is 10% in test [1] (setting [7]); 69% in test [1] (setting [8]); 71.2% (active) in test [1] (at 50.0 µM); 17% in test [2] (setting [7]); 27% in test [2] (setting [8]); 43.2% in test [2] (at 50.0 µM). In addition, the growth inhibition in test [3] (setting [7]) was 1%; in test [3] (setting [8]), 36%; in test [3] (at 50.0 µM) it was 74.1% (active); in test [4] (setting [7]), -3%; in test [4] (setting [8]) it was 20%; in test [4] (at 50.0 µM) it was -0.8%. The growth inhibition is 0% in test [5] (setting [7]); 44% in test [5] (setting [8]); 32.6% in test [5] (at 50.0 µM); 4% in test [6] (setting [7]); 61% in test [6] (setting [8]); 88% (active) in test [6] (at 50.0 µM).
Regarding `COc1cc(OC)c(SSCCCCS(=O)O)c(OC)c1`, the growth inhibition is 0% in test [1] (setting [7]); 14% in test [1] (setting [8]); 10.6% in test [1] (at 50.0 µM); 1% in test [2] (setting [7]); 44% in test [2] (setting [8]); 21.5% in test [2] (at 50.0 µM). The growth inhibition in test [3] (setting [7]) is 11%; in test [3] (setting [8]), 55%; in test [3] (at 50.0 µM), 41.5%; in test [4] (setting [7]) it was -13%; in test [4] (setting [8]), 25%; in test [4] (at 50.0 µM), 44.7%. In addition, the growth inhibition in test [5] (setting [7]) was 7%; in test [5] (setting [8]), 63%; in test [5] (at 50.0 µM), -26.2%; in test [6] (setting [7]), 1%; in test [6] (setting [8]) it was 36%; in test [6] (at 50.0 µM), 40.8%.
On to `CC(=O)N=C1N(/C=C2\C(=O)Oc3ccccc3C2=O)C(=O)/C(=C/c2ccco2)N1C`, for which the growth inhibition is -12% in test [1] (setting [7]); 84% (active) in test [1] (setting [8]); 97.6% (active) in test [1] (at 50.0 µM); 3% in test [2] (setting [7]); 74% (active) in test [2] (setting [8]); 97.1% (active) in test [2] (at 50.0 µM). In addition, the growth inhibition in test [3] (setting [7]) was -6%; in test [3] (setting [8]), 65%; in test [3] (at 50.0 µM) it was 96.2% (active); in test [4] (setting [7]), -7%; in test [4] (setting [8]), 24%; in test [4] (at 50.0 µM), 91% (active). Also, the growth inhibition in test [5] (setting [7]) is -22%; in test [5] (setting [8]), 76% (active); in test [5] (at 50.0 µM), 97.7% (active); in test [6] (setting [7]), -17%; in test [6] (setting [8]) it was 61%; in test [6] (at 50.0 µM), 98.7% (active).
